Results filed as inconclusive are left out. Active and inactive are the calls of the source. Unless noted, calls come from the whole dose curve; as a rule, active = well fitted curve in the direction sought with a large enough effect in the repeat runs; inconclusive = weak or mixed curves; inactive = no such curve, though single readings can be large; an effect the other way counts as inactive or inconclusive.
How the values were obtained:
[1] = qHTS assay to identify small molecule agonists of the estrogen receptor alpha (ER-alpha) signaling pathway in the presence of an antagonist - cell viability counter screen (AID 1259386);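 note: series mostly up to about 92 µM; cells exposed to compounds for 22 h at 37 °C before the viability read; nearly all actives have a fitted effect of over 30% in size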
In short: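 VM7Luc4E2 cells (endogenous full-length ER-alpha, 4×ERE-luciferase) were held 5 days in phenol red-free medium with 10% charcoal-stripped FBS, plated, then given 10.0nM ICI-182,780 and compounds at 15 concentrations for 22hr at 37C; viability read by CellTiter-Fluor fluorescence.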

[2] = molecular target: Progesterone receptor (Homo sapiens) (UniProt P06401); test: qHTS assay to identify small molecule agonists of the progesterone receptor (PR) signaling pathway (AID 1346784; calls by dose curve; note: nearly all actives have a fitted effect of over 30% in size)
Chain of Progesterone receptor (Homo sapiens) (P06401 whole entry, looked up): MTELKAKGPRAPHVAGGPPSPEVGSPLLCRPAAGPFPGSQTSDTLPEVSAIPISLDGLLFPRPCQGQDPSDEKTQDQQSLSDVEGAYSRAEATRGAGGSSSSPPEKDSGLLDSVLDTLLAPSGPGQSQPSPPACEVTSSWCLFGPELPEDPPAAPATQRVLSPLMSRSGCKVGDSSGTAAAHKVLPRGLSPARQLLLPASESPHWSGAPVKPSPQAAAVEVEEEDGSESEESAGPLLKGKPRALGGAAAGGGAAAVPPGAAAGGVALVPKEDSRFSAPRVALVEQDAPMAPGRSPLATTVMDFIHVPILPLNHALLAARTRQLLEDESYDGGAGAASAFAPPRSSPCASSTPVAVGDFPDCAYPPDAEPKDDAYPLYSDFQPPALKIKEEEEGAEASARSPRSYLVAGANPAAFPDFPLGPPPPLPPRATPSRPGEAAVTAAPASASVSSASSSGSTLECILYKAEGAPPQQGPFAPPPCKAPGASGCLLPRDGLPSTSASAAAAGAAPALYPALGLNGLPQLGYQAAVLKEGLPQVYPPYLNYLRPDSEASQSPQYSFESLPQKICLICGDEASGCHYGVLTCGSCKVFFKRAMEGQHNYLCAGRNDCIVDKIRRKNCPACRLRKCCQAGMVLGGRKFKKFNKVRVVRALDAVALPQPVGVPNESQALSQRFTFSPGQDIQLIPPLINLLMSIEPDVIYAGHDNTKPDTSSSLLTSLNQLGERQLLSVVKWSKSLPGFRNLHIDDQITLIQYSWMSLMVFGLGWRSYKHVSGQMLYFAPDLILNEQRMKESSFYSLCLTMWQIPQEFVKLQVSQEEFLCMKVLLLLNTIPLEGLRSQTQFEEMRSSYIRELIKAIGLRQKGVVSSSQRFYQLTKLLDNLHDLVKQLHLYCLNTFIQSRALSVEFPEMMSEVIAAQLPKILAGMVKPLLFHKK
In short: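 Agonist qHTS: compounds pinned onto 3,000 PR-UAS-bla HEK 293T cells per well in charcoal-stripped serum medium, 16hr at 37C, then beta-lactamase activity measured by LiveBLAzer FRET fluorescence after 2 hours at room temperature.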

[3] = molecular target: Progesterone receptor (Homo sapiens) (UniProt P06401); test: qHTS assay to identify small molecule antagonists of the progesterone receptor (PR) signaling pathway (AID 1346795; active = well fitted inhibition curve with a large enough effect in the signal ratio in the repeat runs, not every such curve was filed as active; the % refers to the signal ratio)
In short: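 Antagonist mode with agonist R5020 at 1 nM final and 16 hr incubation at 37C. Reporter was beta-lactamase driven by UAS in HEK293T (PR-UAS-bla), 2% charcoal-stripped serum; signal from LiveBLAzer FRET substrate, 2 hr at room temperature.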

[4] = qHTS assay to identify small molecule antagonists of the progesterone receptor (PR) signaling pathway - cell viability counter screen (AID 1346798); note: series mostly up to about 92 µM; nearly all actives have a fitted effect of over 50% in size
In short: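 Cytotoxicity read as CellTiter-Glo luminescence (30 min, room temperature) in the same wells as the beta-lactamase readout. HEK293T PR-UAS-bla cells in charcoal-stripped 2% FBS received compound and R5020, then 16 h at 37C, 5% CO2.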

[5] = qHTS assay to identify small molecule agonists of the TGF-beta/Smad signaling pathway - cell viability counter screen (AID 1346829); note: top concentration of the series differs between compounds; nearly all actives have a fitted effect of over 45% in size
In short: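 Luminescence from CellTiter-Glo, read after a 30 min room-temperature incubation, gives cell viability of SBE-bla HEK 293T cells treated 5 hr with compounds at 37 C.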

[6] = qHTS assay to identify small molecule agonists of the TGF-beta/Smad signaling pathway (AID 1346859; active = well fitted activation curve with a large enough effect in the signal ratio in the repeat runs, not every such curve was filed as active; the % refers to the signal ratio; note: series mostly up to about 77 µM)
In short: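 Fluorescence (ex 405 nm; em 460 and 530 nm) was read 2 h after LiveBLAzer FRET substrate at RT. The preceding compound treatment of overnight-plated SBE-bla HEK293T cells lasted 5 h at 37 C.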

[7] = molecular target: Thyrotropin-releasing hormone receptor (Homo sapiens) (UniProt P34981); test: qHTS assay to identify small molecule antagonists of the thyrotropin-releasing hormone receptor (TRHR) signaling pathway (AID 1346877; active = well fitted inhibition curve with a large enough effect in the repeat runs, not every such curve was filed as active; note: series mostly up to about 51 µM)
Chain of Thyrotropin-releasing hormone receptor (Homo sapiens) (P34981 whole entry, looked up): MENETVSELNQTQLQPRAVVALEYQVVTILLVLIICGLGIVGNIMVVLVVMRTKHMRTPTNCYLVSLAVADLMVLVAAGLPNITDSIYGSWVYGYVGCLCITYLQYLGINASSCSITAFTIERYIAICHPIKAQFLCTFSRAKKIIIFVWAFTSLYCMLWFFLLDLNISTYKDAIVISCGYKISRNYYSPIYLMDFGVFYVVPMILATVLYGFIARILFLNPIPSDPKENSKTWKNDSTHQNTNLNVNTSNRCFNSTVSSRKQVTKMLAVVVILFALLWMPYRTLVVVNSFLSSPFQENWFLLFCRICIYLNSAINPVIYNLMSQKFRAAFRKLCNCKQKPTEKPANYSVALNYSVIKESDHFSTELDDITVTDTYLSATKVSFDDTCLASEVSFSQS
In short: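 TRHR-expressing HEK293 cells were seeded, cultured 18 h at 37 °C, then loaded with calcium dye for 2 h. Compounds were pre-incubated 5 min at room temperature before 1 nM TRH (final) was added, and kinetic fluorescence was recorded for 3 min.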

[8] = molecular target: Thyrotropin-releasing hormone receptor (Homo sapiens) (UniProt P34981); test: qHTS assay to identify small molecule agonists of the thyrotropin-releasing hormone receptor (TRHR) signaling pathway (AID 1346891; calls by dose curve; note: series mostly up to about 58 µM)
In short: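 Agonist-mode intracellular calcium readout: kinetic fluorescence over 3 min at 1 s intervals after compound addition to TRHR-HEK293 cells (18 h seeded, 2 h dye-loaded at 37 C). Fifteen concentrations, triplicates.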

[9] = Human pregnane X receptor (PXR) small molecule agonists, qHTS cell viability counter screen (AID 1346977); note: nearly all actives have a fitted effect of over 50% in size
In short: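 Same-well viability read: CellTiter-Fluor added after 23 hr compound exposure, fluorescence measured 1 hr later. Cells were PXR-Luc HepG2 seeded at 2,000/well in 5% charcoal-stripped FBS medium, rested 5 hr before dosing at 37 C.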

[10] = Caspase-3/7 induction in HepG2 cells by small molecules, qHTS assay (AID 1346978); note: nearly all actives have a fitted effect of over 15% in size
In short: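 Wild-type HepG2 cells (2,000/well) were settled 5 h at 37 C, 5% CO2, then exposed to compounds in DMSO for 17 h. Caspase-3/7 activity was read by luminescence 30 min after adding Caspase-Glo 3/7 reagent at room temperature.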

[11] = Caspase-3/7 induction in CHO-K1 cells by small molecules, qHTS cell viability counter screen (AID 1346979); note: nearly all actives have a fitted effect of over 35% in size
In short: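 Cytotoxicity counter screen: CellTiter-Fluor added to compound-treated wild-type CHO-K1 cells at 16 h (37C, 5% CO2), fluorescence measured 1 h later; same wells as caspase-3/7 measurement.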

[12] = Caspase-3/7 induction in CHO-K1 cells by small molecules, qHTS assay (AID 1346980); note: nearly all actives have a fitted effect of over 15% in size
In short: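 Wild-type cells were seeded at 1,500 per well and settled 5 hr at 37 C, 5% CO2, then exposed to DMSO-dissolved compounds for 17 hr. Caspase-Glo 3/7 reagent was added, and luminescence was read after 30min at room temperature.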

[13] = Caspase-3/7 induction in HepG2 cells by small molecules, qHTS cell viability counter screen (AID 1346981); note: series mostly up to about 92 µM; nearly all actives have a fitted effect of over 30% in size
In short: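 Wild-type HepG2 cells (2,000/well) were allowed to settle for 5 hr at 37 C, 5% CO2, then dosed with compounds in DMSO by pin transfer. After 16 hr at 37 C, CellTiter-Fluor was added and fluorescence read 1 hr later.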

[14] = molecular target: Nuclear receptor subfamily 1 group I member 2 (Homo sapiens) (UniProt O75469); test: Human pregnane X receptor (PXR) small molecule agonists, qHTS assay (AID 1346982); note: nearly all actives have a fitted effect of over 35% in size; note: potency is the fitted concentration of half-maximal effect
Chain of Nuclear receptor subfamily 1 group I member 2 (Homo sapiens) (O75469 whole entry, looked up): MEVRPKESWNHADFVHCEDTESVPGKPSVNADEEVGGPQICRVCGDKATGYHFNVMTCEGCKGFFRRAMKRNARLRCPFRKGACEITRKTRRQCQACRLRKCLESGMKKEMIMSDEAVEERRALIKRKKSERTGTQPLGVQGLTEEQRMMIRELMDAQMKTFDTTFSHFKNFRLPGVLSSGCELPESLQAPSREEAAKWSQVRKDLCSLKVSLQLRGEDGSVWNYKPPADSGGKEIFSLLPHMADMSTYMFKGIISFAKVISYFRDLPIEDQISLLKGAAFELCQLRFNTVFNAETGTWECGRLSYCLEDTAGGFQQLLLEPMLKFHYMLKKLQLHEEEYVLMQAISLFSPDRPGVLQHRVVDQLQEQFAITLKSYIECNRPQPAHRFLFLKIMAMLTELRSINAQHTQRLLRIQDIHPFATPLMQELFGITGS
In short: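 PXR-Luc HepG2 cells (CYP3A4 promoter-driven luciferase) were seeded in medium with 5% charcoal-stripped FBS, left 5 hr at 37 C, then exposed to compounds in DMSO for 24 hr. Luminescence was read after ONE-Glo addition.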

[15] = qHTS assay to identify small molecule agonists of the progesterone receptor (PR) signaling pathway - cell viability counter screen (AID 1346799; calls by dose curve; note: nearly all actives have a fitted effect of over 45% in size)
In short: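 Cytotoxicity measured by CellTiter-Glo luminescence (30 min, RT) in the same wells as the PR beta-lactamase agonist read. Those HEK293T cells had 16 h compound treatment at 37 C in 2% charcoal-stripped FBS medium.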

[16] = qHTS assay to identify small molecule antagonists of the TGF-beta/Smad signaling pathway - cell viability counter screen (AID 1346824); note: nearly all actives have a fitted effect of over 50% in size
In short: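 SBE-bla HEK 293T cells were plated overnight at 37 C, then given compounds in DMSO plus TGF-beta1 (added as 0.25 ng/mL solution) for 5 hr. After the bla read, CellTiter-Glo was added to the same wells and luminescence read after 30 min at room temperature.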
% is set by controls: 0 for no effect and ±100 for the full control effect.

C1=COCCC1
inactive: Potency [1] | Potency [2] | Potency [3] | Potency [4] | outcome [5] | outcome [6] | outcome [7] | outcome [8] | Potency [9] | Potency [10] | Potency [11] | Potency [12] | Potency [13] | Potency [14]

O=C1C=CCCC1
inactive: Potency [1] | Potency [2] | Potency [3] | Potency [4] | Potency [15] | outcome [16] | outcome [5] | outcome [6] | Potency [10] | Potency [11] | Potency [13] | Potency [14]

CC(=O)c1cccnc1
inactive: Potency [1] | Potency [2] | Potency [3] | Potency [4] | Potency [15] | outcome [5] | outcome [6] | Potency [9] | Potency [10] | Potency [12] | Potency [13] | Potency [14]

CC(=O)Nc1cccc(N)c1
inactive: Potency [1] | Potency [2] | Potency [3] | Potency [4] | Potency [15] | outcome [16] | outcome [6] | outcome [8] | Potency [9] | Potency [10] | Potency [11] | Potency [13] | Potency [14]

O=[N+]([O-])c1cccc(I)c1
inactive: Potency [1] | Potency [2] | Potency [3] | Potency [4] | Potency [15] | outcome [16] | outcome [5] | outcome [6] | Potency [9] | Potency [10] | Potency [11] | Potency [12] | Potency [13] | Potency [14]

O=C(O)c1ccc2c(c1)nc(C(=O)NC1CCN(C3CC3)CC1)n2Cc1cc(-c2ccc(Cl)s2)on1
inactive: activity change, negative = cytotoxicity [1] 7.53% [at 19 µM] | activation [2] 1.53% [at 19 µM] | activity change, negative = inhibition [3] -15.4% [at 18.9 µM] | activity change, negative = cytotoxicity [4] -14.4% [at 18.9 µM] | activity change, negative = cytotoxicity [15] -20.4% [at 19 µM] | viability change, negative = cytotoxic [16] 0.205% [at 15.8 µM] | activity change, negative = cytotoxicity [5] 20.2% [at 15.8 µM] | activity, negative = inhibition [7] 0.0336% [at 10.5 µM] | activation [8] 2.01% [at 11.8 µM] | activity change, negative = cytotoxicity [9] 17.8% [at 19 µM] | caspase activation [10] -0.956% [at 19 µM] | caspase-3/7 activation [12] 9.35% [at 19 µM] | activity change, negative = cytotoxicity [13] 3.23% [at 19 µM] | activation [14] -32.3% [at 19 µM]

O=C(O)c1ccc2cc(O)ccc2c1
inactive: Potency [1] | Potency [2] | Potency [3] | Potency [4] | Potency [15] | outcome [5] | outcome [6] | outcome [7] | outcome [8] | Potency [9] | Potency [10] | Potency [11] | Potency [12] | Potency [13] | Potency [14]

CCCCOC(=O)CC#N
inactive: Potency [1] | Potency [2] | Potency [3] | Potency [4] | Potency [15] | outcome [5] | outcome [6] | Potency [10] | Potency [11] | Potency [12] | Potency [13] | Potency [14]

CCC(C(=O)O)c1ccc(N2Cc3ccccc3C2=O)cc1 (stereo not drawn)
inactive: Potency [1] | Potency [2] | Potency [3] | Potency [4] | Potency [15] | outcome [16] | outcome [5] | outcome [7] | outcome [8] | Potency [9] | Potency [13]
active: Potency [14] 4.73 µM

Source: PubChem BioAssay (Tox21)
